In PubChem BioAssay AID1438 (Sanford-Burnham Center for Chemical Genomics, 2008):
The whole screen tested about 2,200 compounds, of which about 45 (2%) were called active. How the calls were made is not given here. A selection follows. Entries with a potency or affinity are not part of this list.

The compounds below were run against Runt-related transcription factor 1 (Homo sapiens) + Core-binding factor subunit beta (Homo sapiens) (UniProt Q01196+Q13951) (assay: Runt domain/CBFb-SMMHC interaction disruptors – biochemical, TR-FRET (AID 1438)). Details: at 20 µM, hits give high values.
Chain of Runt-related transcription factor 1 (Homo sapiens) + Core-binding factor subunit beta (Homo sapiens) (Q01196 whole entry, looked up, the tested form may be a part): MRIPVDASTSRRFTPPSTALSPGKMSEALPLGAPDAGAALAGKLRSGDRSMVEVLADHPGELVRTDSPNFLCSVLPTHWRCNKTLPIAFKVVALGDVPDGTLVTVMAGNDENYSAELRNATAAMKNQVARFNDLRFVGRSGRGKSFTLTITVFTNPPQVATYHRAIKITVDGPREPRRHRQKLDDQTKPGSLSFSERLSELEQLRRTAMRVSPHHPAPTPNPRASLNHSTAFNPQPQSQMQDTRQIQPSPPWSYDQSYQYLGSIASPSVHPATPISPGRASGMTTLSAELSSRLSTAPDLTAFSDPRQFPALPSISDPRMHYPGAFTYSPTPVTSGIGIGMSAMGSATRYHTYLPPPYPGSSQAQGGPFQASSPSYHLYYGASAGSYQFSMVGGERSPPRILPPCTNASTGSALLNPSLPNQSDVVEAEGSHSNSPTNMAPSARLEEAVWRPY
Chain of Runt-related transcription factor 1 (Homo sapiens) + Core-binding factor subunit beta (Homo sapiens) (Q13951 whole entry, looked up, the tested form may be a part): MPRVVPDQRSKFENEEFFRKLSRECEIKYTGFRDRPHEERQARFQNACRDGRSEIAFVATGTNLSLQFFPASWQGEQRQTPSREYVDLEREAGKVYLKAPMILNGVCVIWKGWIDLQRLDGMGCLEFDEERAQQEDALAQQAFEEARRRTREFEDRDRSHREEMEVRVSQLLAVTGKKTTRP

inhibition, inactive:
COc1cc(/C=N/N2CCN(C3c4ccccc4-c4ccccc43)CC2)cc(OC)c1O 33.8%
CCCCCCc1cc2cc(S(=O)(=O)c3ccc(Cl)cc3)c(=O)oc2cc1O 12.2%
COc1ccccc1-n1c(SCc2cc(=O)oc3cc(O)ccc23)nc2ccccc2c1=O 29.8%
CN(C)c1cccc(C(=O)OCc2cc(=O)oc3cc(O)ccc23)c1 47.5%
CCN(CC)c1ccc2cc(C(=O)Nc3cccnc3N3CCOCC3)c(=O)oc2c1 -26.6%
COc1cc2cc(C(=O)N3CCN(Cc4ccc5c(c4)OCO5)CC3)c(=O)oc2cc1OC -6.8%
Cc1nc2[nH]c(=O)c3c(n2n1)NC1=C(C(=O)CC(C)(C)C1)C3c1ccc(F)cc1 (configuration not stated) 46.7%
CCOC(=O)c1cc2c(=O)n3ccccc3nc2n(Cc2ccco2)c1=NC(=O)c1ccc(OC)cc1 -16.9%
COCCCn1c(=O)/c(=C\c2ccc(OC(F)F)c(OC)c2)s/c1=C(/C#N)C(=O)NCCOC -12.1%
CC(=O)N=c1c(C#N)cc2c(=O)n3ccccc3nc2n1CCCOC(C)C 7.1%
O=C(O)c1cc2ccc3ccccc3c2oc1=O 34.5%
CCOC(=O)c1cc2c(=O)n3ccccc3nc2n(Cc2ccco2)c1=NC(=O)c1cccc(OC)c1 -10.1%
CCOC(=O)c1cc2c(=O)n3ccccc3nc2n(CC2CCCO2)c1=NC(=O)/C=C/c1ccccc1 (configuration not stated) 3.6%
CC(C)OC(=O)c1c2nc3ccccc3nc2n2c1[nH]c(=O)c1ccccc12 -203%
CC(C)Cn1c(N)c(C(=O)NCCN2CCOCC2)c2nc3ccccc3nc21 46.7%
O=C(Nc1nc2c(s1)CN(Cc1ccccc1)CC2)C1CCC1 43%
CCOC(=O)c1cc2ccc(OC)cc2oc1=O -9.7%
Cc1ccc(/C=C/C(=O)Nc2cccc3ncccc23)o1 19.8%
CCOc1ccc(-n2c(N)c(C(=O)NCc3ccco3)c3nc4ccccc4nc32)cc1 43.5%
CCOC(=O)C1=C(CSc2nc3c(cc2C#N)CN(C)CC3)OC(N)=C(C#N)C1c1ccccc1 (configuration not stated) 29.2%
COc1ccc(N2C3=C(C(=O)CC(C)(C)C3)C(c3cnn(C)c3)C3=C2CC(C)(C)CC3=O)cc1 -7.6%
O=C(Nc1nc2c(s1)CN(Cc1ccccc1)CC2)C1CCCC1 -11.2%
N#C/C(=C(/O)CCCl)c1ccccn1 -8%
COc1ccccc1NC(=O)c1cc2ccccc2o/c1=N\O 30.6%
COc1ccc(-c2cc(C(F)(F)F)n3nc(N)nc3n2)cc1 25.3%
COc1ccc(C2c3ccc(O)cc3Oc3ncn(CC(C)C)c(=N)c32)cc1 (configuration not stated) -6.8%
COc1cc(/C=C/C(=O)OCC(=O)Nc2ccccc2Sc2ccc(Cl)cc2)ccc1O 1.1%
CSc1nc(NCCCO)c2c3c(sc2n1)CN(C)CC3 -10.5%
COc1ccc(CCn2c(N)c(C(=O)NCc3ccco3)c3nc4ccccc4nc32)cc1 46.3%
CCCN1CCc2c(sc(NC(=S)NC(=O)c3ccccc3)c2C#N)C1 -14.1%
CCOC(=O)c1cc2c(=O)n3cccc(C)c3nc2n(CC(C)C)c1=NC(=O)c1ccco1 -5.3%
Cc1cccn2c(=O)c(/C=C(\C#N)C(N)=O)c(Oc3ccccc3)nc12 -15.3%
Cc1ccc(C2C=C(c3ccccc3)Nc3nc(N4C(=O)CCC4=O)nn32)cc1 (configuration not stated) -11.2%
C=CCNC(=O)/C(C#N)=C/c1c(N(Cc2ccccc2)Cc2ccccc2)nc2ccccn2c1=O 19.2%
Cc1ccccc1OCCn1cc(/C=C(\C#N)C(=O)NCc2ccco2)c2ccccc21 20.8%
CN(C)c1nc(-c2cccs2)cc(C(F)(F)F)c1C#N -6.2%
O=S(=O)(Nc1ccc(-c2nc3cccnc3s2)cc1)c1cccs1 29.2%
Cn1c(=N)c(S(=O)(=O)c2ccc(F)cc2)cc2c(=O)n3ccccc3nc21 47.6%
COCCCNC(=O)c1cc2c(=O)n3cccc(C)c3nc2n(C(C)C)c1=N 1.4%
CC(=O)N(C)/C=C1\Sc2ccccc2C1=O 6.4%
CCOC(=O)c1c(NC(=O)C(F)(OC)C(F)(F)F)sc2c1CCN(C)C2 (configuration not stated) -4.1%
Cc1cccn2c(=O)c3cc(C#N)c(=NC(=O)c4ccco4)n(Cc4ccco4)c3nc12 -9.7%
O=c1oc2ccc3ccccc3c2cc1-c1nnc(-c2cccs2)o1 29.8%
O=C(Cc1c2ccccc2nc2ccccc12)c1ccccc1 48.7%
CC1CCc2c(sc(Nc3nc4c(F)cccc4s3)c2C(N)=O)C1 (configuration not stated) 48.6%
CC(=O)N=c1c(C#N)cc2c(=O)n3ccccc3nc2n1Cc1ccccc1 47.4%
O=C(c1ccccc1)c1ccccc1N1C(=O)C=CC1=O 28.3%
